In PubChem BioAssay (NCI):
Compounds without any hit were thinned out: in the full panel of roughly 83,000, 20% have a hit.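 Activity criterion: percent growth below 10, measured after cells in 96-well plates were exposed to a single compound concentration for 48 hours.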 Calls of active or inactive are those of the source.

Legend:
Assay in all cases: NCI-60 one-dose screen, 48 h (100 = growth as untreated, 0 = no growth, -100 = all killed)
Conditions in all cases: 10 µM unless noted
SK-MEL-2 melanoma = system: SK-MEL-2 melanoma
EKVX NSCLC = system: EKVX NSCLC
SN12C renal = system: SN12C renal
UO-31 renal = system: UO-31 renal
TK-10 renal = system: TK-10 renal
ACHN renal = system: ACHN renal
CAKI-1 renal = system: CAKI-1 renal
A498 renal = system: A498 renal
CCRF-CEM leukemia = system: CCRF-CEM leukemia
MOLT-4 leukemia = system: MOLT-4 leukemia
SR leukemia = system: SR leukemia
RPMI-8226 leukemia = system: RPMI-8226 leukemia
OVCAR-8 ovarian = system: OVCAR-8 ovarian
OVCAR-5 ovarian = system: OVCAR-5 ovarian
OVCAR-4 ovarian = system: OVCAR-4 ovarian
SK-OV-3 ovarian = system: SK-OV-3 ovarian
IGROV1 ovarian = system: IGROV1 ovarian
OVCAR-3 ovarian = system: OVCAR-3 ovarian
HS 578T breast = system: HS 578T breast
NCI/ADR-RES ovarian = system: NCI/ADR-RES ovarian

Measured: growth

O=C(N=Nc1c(O)[nH]c2ccc([N+](=O)[O-])cc12)c1ccc2nc(-c3ccccc3)[nH]c2c1
active: OVCAR-3 ovarian -13.2%
inactive: SK-MEL-2 melanoma 77% | EKVX NSCLC 97.5% | SN12C renal 49.5% | UO-31 renal 84.4% | TK-10 renal 140% | ACHN renal 101% | CAKI-1 renal 91.7% | A498 renal 122% | CCRF-CEM leukemia 32.7% | MOLT-4 leukemia 43.3% | SR leukemia 30.9% | RPMI-8226 leukemia 110% | OVCAR-8 ovarian 65.1% | OVCAR-5 ovarian 107% | OVCAR-4 ovarian 45.8% | SK-OV-3 ovarian 96.9% | IGROV1 ovarian 76.9% | HS 578T breast 62.6% | NCI/ADR-RES ovarian 103%

Nc1nc(-c2ccccc2)c(N=Nc2ccc([N+](=O)[O-])cc2Cl)s1
inactive: SK-MEL-2 melanoma 43.4% | EKVX NSCLC 89.2% | SN12C renal 83.7% | UO-31 renal 94.9% | TK-10 renal 172% | ACHN renal 79.1% | CAKI-1 renal 81.2% | A498 renal 73.6% | CCRF-CEM leukemia 78.7% | MOLT-4 leukemia 79% | SR leukemia 136% | RPMI-8226 leukemia 53% | OVCAR-8 ovarian 78.5% | OVCAR-5 ovarian 107% | OVCAR-4 ovarian 80.4% | SK-OV-3 ovarian 82% | IGROV1 ovarian 86.3% | OVCAR-3 ovarian 74.8% | HS 578T breast 85% | NCI/ADR-RES ovarian 89.6%

O=c1oc2ccccc2cc1-c1csc(N=Nc2c(O)[nH]c3ccc(Cl)cc23)n1
inactive: SK-MEL-2 melanoma 112% | EKVX NSCLC 100% | SN12C renal 97.9% | UO-31 renal 97.7% | TK-10 renal 109% | ACHN renal 110% | CAKI-1 renal 106% | A498 renal 98.6% | CCRF-CEM leukemia 103% | MOLT-4 leukemia 109% | SR leukemia 96.3% | RPMI-8226 leukemia 117% | OVCAR-8 ovarian 110% | OVCAR-5 ovarian 116% | OVCAR-4 ovarian 99.5% | SK-OV-3 ovarian 94.1% | IGROV1 ovarian 120% | OVCAR-3 ovarian 102% | HS 578T breast 99.2% | NCI/ADR-RES ovarian 103%

C#CCOc1ccc(/C=N/Nc2nc(-c3ccc(F)cc3)cs2)cc1OC
inactive: SK-MEL-2 melanoma 60.8% | EKVX NSCLC 62.5% | SN12C renal 68.9% | UO-31 renal 48.4% | TK-10 renal 156% | ACHN renal 64.5% | CAKI-1 renal 56.2% | A498 renal 80.7% | CCRF-CEM leukemia 26.3% | MOLT-4 leukemia 12.1% | SR leukemia 25.5% | RPMI-8226 leukemia 35.5% | OVCAR-8 ovarian 63.8% | OVCAR-5 ovarian 84.9% | OVCAR-4 ovarian 65.6% | SK-OV-3 ovarian 88% | IGROV1 ovarian 72.6% | OVCAR-3 ovarian 71.2% | HS 578T breast 81.2% | NCI/ADR-RES ovarian 32.2%

Cc1ccc(C(=O)C(c2c[nH]c3ccccc23)c2c[nH]c3ccccc23)cc1
active: SN12C renal -12.8% | CCRF-CEM leukemia 5.91% | MOLT-4 leukemia 5.7% | SR leukemia -6.82% | RPMI-8226 leukemia -2.33%
inactive: SK-MEL-2 melanoma 72.4% | EKVX NSCLC 56.5% | UO-31 renal 26.4% | TK-10 renal 111% | ACHN renal 17.9% | CAKI-1 renal 18.7% | A498 renal 108% | OVCAR-8 ovarian 44.2% | OVCAR-5 ovarian 46.7% | OVCAR-4 ovarian 43.7% | SK-OV-3 ovarian 94% | IGROV1 ovarian 35.8% | OVCAR-3 ovarian 29.2% | HS 578T breast 83.2% | NCI/ADR-RES ovarian 24.8%

CCOC(=O)/C=C/c1cccc2c1C(=O)NC(C)(c1cc3cc(Br)ccc3oc1=O)N2 (stereo not given)
active: SK-MEL-2 melanoma 5.72%
inactive: EKVX NSCLC 43.8% | SN12C renal 53.3% | UO-31 renal 19.8% | TK-10 renal 58.4% | ACHN renal 28.1% | CAKI-1 renal 20.2% | A498 renal 59.8% | CCRF-CEM leukemia 36.8% | MOLT-4 leukemia 30.4% | SR leukemia 27.7% | RPMI-8226 leukemia 32% | OVCAR-8 ovarian 37.8% | OVCAR-5 ovarian 76.4% | OVCAR-4 ovarian 40.2% | SK-OV-3 ovarian 38.6% | IGROV1 ovarian 18.2% | OVCAR-3 ovarian 48.4% | HS 578T breast 63.2% | NCI/ADR-RES ovarian 42.2%

C/C(=N\N=C1/C(=O)Nc2ccc(Cl)cc21)c1ccc2c(c1)Nc1ccccc1S2
inactive: EKVX NSCLC 12.6% | UO-31 renal 18.2% | TK-10 renal 22.4% | A498 renal 23.7% | SR leukemia 11.4% | RPMI-8226 leukemia 10.8% | OVCAR-5 ovarian 15.8% | OVCAR-4 ovarian 15.7% | SK-OV-3 ovarian 50.4%
active: SK-MEL-2 melanoma -13.6% | SN12C renal -16.2% | ACHN renal -3.77% | CAKI-1 renal 6.63% | CCRF-CEM leukemia 9.58% | MOLT-4 leukemia -1.18% | OVCAR-8 ovarian -15.6% | IGROV1 ovarian -8.9% | OVCAR-3 ovarian -66.9% | HS 578T breast 9.82% | NCI/ADR-RES ovarian -28.3%

Cn1cc(-c2cc3nc(-c4cn(C)c5ncccc45)cc(N)n3n2)c2cc(Cl)ccc21
active: SK-MEL-2 melanoma -80% | EKVX NSCLC -38.5% | SN12C renal -93.8% | UO-31 renal -87.5% | TK-10 renal -83.2% | ACHN renal -94.4% | CAKI-1 renal -46.9% | A498 renal -75.9% | CCRF-CEM leukemia -14.4% | MOLT-4 leukemia -45.7% | SR leukemia -54.7% | RPMI-8226 leukemia -13.9% | OVCAR-8 ovarian -41.4% | OVCAR-5 ovarian 0.37% | OVCAR-4 ovarian -16.5% | SK-OV-3 ovarian -67.7% | IGROV1 ovarian -82.7% | OVCAR-3 ovarian -75% | HS 578T breast -29.7% | NCI/ADR-RES ovarian -43.6%

CN(C)CCOc1ccc(C(=O)C2[C@H](c3ccc(Cl)cc3)[C@@H](c3ccccc3)NC23C(=O)Nc2ccc(Br)cc23)cc1 (stereo not given in full)
active: SN12C renal 7.21% | ACHN renal -27.9% | MOLT-4 leukemia -52.3% | SR leukemia -36.4% | RPMI-8226 leukemia -30.8% | OVCAR-8 ovarian -61.8% | OVCAR-3 ovarian -4.55%
inactive: SK-MEL-2 melanoma 54.1% | EKVX NSCLC 12.3% | UO-31 renal 32.8% | TK-10 renal 90.2% | CAKI-1 renal 18.5% | A498 renal 96% | CCRF-CEM leukemia 43.9% | OVCAR-5 ovarian 36.4% | OVCAR-4 ovarian 33.9% | SK-OV-3 ovarian 96% | IGROV1 ovarian 29.1% | HS 578T breast 58.7% | NCI/ADR-RES ovarian 23%

S=C(NCCc1ccccc1)Nc1ccc(OCc2nc3ccccc3[nH]2)cc1
inactive: SK-MEL-2 melanoma 121% | EKVX NSCLC 101% | SN12C renal 96.8% | UO-31 renal 84.3% | TK-10 renal 112% | ACHN renal 104% | CAKI-1 renal 87.3% | A498 renal 111% | CCRF-CEM leukemia 96.7% | MOLT-4 leukemia 100% | SR leukemia 95.7% | RPMI-8226 leukemia 101% | OVCAR-8 ovarian 102% | OVCAR-5 ovarian 105% | OVCAR-4 ovarian 108% | SK-OV-3 ovarian 99.4% | IGROV1 ovarian 113% | OVCAR-3 ovarian 112% | HS 578T breast 109% | NCI/ADR-RES ovarian 110%

Cc1ccc(S(=O)(=O)c2nc(S(=O)(=O)c3ccc(C)cc3)c(Cl)s2)cc1
active: EKVX NSCLC 0.151% | SN12C renal -20.5% | UO-31 renal -6.4% | TK-10 renal -50.4% | ACHN renal -92.3% | CAKI-1 renal -75.8% | CCRF-CEM leukemia 5.23% | SR leukemia 3.18% | RPMI-8226 leukemia -32.7% | OVCAR-8 ovarian 9.84% | OVCAR-4 ovarian -26.1% | OVCAR-3 ovarian -87.5%
inactive: SK-MEL-2 melanoma 42.5% | A498 renal 122% | MOLT-4 leukemia 16.6% | OVCAR-5 ovarian 31.6% | SK-OV-3 ovarian 133% | IGROV1 ovarian 44.8% | HS 578T breast 86.5% | NCI/ADR-RES ovarian 29.5%

CC(=O)Nc1ccc(-n2cnc3ccc(-c4ccc(O)cc4)cc32)cc1
inactive: SK-MEL-2 melanoma 50.7% | EKVX NSCLC 54.8% | SN12C renal 29.3% | UO-31 renal 46.2% | TK-10 renal 89.9% | ACHN renal 24.7% | CAKI-1 renal 29.9% | A498 renal 92.8% | CCRF-CEM leukemia 30.2% | MOLT-4 leukemia 11.3% | SR leukemia 15.8% | RPMI-8226 leukemia 38.9% | OVCAR-8 ovarian 42.1% | OVCAR-5 ovarian 72.2% | OVCAR-4 ovarian 67.3% | SK-OV-3 ovarian 66.8% | IGROV1 ovarian 27.2% | OVCAR-3 ovarian 54.3% | NCI/ADR-RES ovarian 84.4%
active: HS 578T breast 8.57%

O=c1[nH]c(=O)c2c(-c3cc4ccccc4oc3=O)ccnc2[nH]1
inactive: SK-MEL-2 melanoma 82.6% | EKVX NSCLC 103% | SN12C renal 81% | UO-31 renal 71.6% | TK-10 renal 105% | ACHN renal 53.2% | CAKI-1 renal 48.1% | A498 renal 148% | CCRF-CEM leukemia 101% | MOLT-4 leukemia 111% | SR leukemia 71.8% | RPMI-8226 leukemia 95% | OVCAR-8 ovarian 61.6% | OVCAR-5 ovarian 111% | OVCAR-4 ovarian 88.3% | SK-OV-3 ovarian 71.2% | IGROV1 ovarian 79.4% | OVCAR-3 ovarian 98.9% | HS 578T breast 70.4% | NCI/ADR-RES ovarian 86.9%

COc1ccc2[nH]c(O)c(N=NC(=O)Cn3c(-c4ccccc4)nc4cc(C)ccc43)c2c1
inactive: SK-MEL-2 melanoma 88.4% | EKVX NSCLC 66.3% | UO-31 renal 49.7% | TK-10 renal 97.7% | ACHN renal 41.1% | CAKI-1 renal 61.9% | A498 renal 119% | MOLT-4 leukemia 18.5% | RPMI-8226 leukemia 10.7% | OVCAR-5 ovarian 62.8% | OVCAR-4 ovarian 45.3% | SK-OV-3 ovarian 89.9% | IGROV1 ovarian 51.9% | OVCAR-3 ovarian 37.3% | HS 578T breast 25.6%
active: SN12C renal -73.7% | CCRF-CEM leukemia 8.31% | SR leukemia 1.82% | OVCAR-8 ovarian 1.93% | NCI/ADR-RES ovarian -5.85%

CC1(C)CC[C@]2(C(=O)O)CC[C@]3(C)C(=CCC4[C@@]5(C)C[C@@H](O)[C@@H]6OC(c7ccccc7Br)OC[C@@]6(C)C5CC[C@]43C)C2C1 (stereo not given in full)
inactive: EKVX NSCLC 18.4% | SN12C renal 14.9% | UO-31 renal 15.5% | TK-10 renal 21% | CAKI-1 renal 14.6% | A498 renal 23.7% | CCRF-CEM leukemia 13.1% | MOLT-4 leukemia 10.5% | SR leukemia 12.5% | OVCAR-8 ovarian 14.7% | OVCAR-5 ovarian 36% | OVCAR-4 ovarian 33.1% | SK-OV-3 ovarian 40.2% | IGROV1 ovarian 35% | HS 578T breast 31.9% | NCI/ADR-RES ovarian 11.5%
active: SK-MEL-2 melanoma -1.06% | ACHN renal 9.85% | RPMI-8226 leukemia 8.21% | OVCAR-3 ovarian 9.3%
